GSTO1 counter = counter-screen for RBBP9 inhibitors: inhibitors of human GSTO1; P78417; recombinant GSTO1, activity-based probe fluorescence polarization; inhibition, % at 5.96 µM; hit rate 1.1% among 300,000; AID 1974;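 active = inhibition above the campaign mean inhibition plus 3 SD, cut at about 35% in these data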;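 also: 0% = GSTO1-1 with DMSO and 100% = wells lacking GSTO1-1 enzyme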
ZTA DNA inh = counter-screen for EBNA-1 inhibitors: inhibitors of Epstein-Barr virus ZTA | P03206 | ZTA-DNA binding, fluorescence polarization | inhibition, % at 11 µM | hit rate 0.15% among 320,000 | AID 2234; in the data active = inhibition above about 33%
LYPLA1 inh = counter-screen for PME1 inhibitors: inhibitors of human LYPLA1 | recombinant LYPLA1, FP-Rh probe fluorescence polarization | hit rate 0.16% among 320,000 | O75608 | inhibition, % at 5.9 µM | AID 2174;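 active = inhibition above the mean of all tested compounds plus 3 SD, set per campaign, cut at about 14% in these data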;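 also: inhibitors block serine hydrolase probe labeling of LYPLA1 so polarization falls; 0% = enzyme with DMSO and 100% = wells lacking LYPLA1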
Target sequence (O75608 whole entry, looked up): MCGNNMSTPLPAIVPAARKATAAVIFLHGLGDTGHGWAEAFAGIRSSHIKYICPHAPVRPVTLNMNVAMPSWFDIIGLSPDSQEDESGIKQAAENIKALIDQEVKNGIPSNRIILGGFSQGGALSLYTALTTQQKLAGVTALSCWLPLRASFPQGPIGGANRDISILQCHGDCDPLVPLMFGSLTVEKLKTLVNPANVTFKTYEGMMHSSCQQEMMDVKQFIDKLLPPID
PAD4 inh = inhibitors of human PAD4; recombinant PAD4, RCA probe fluorescence polarization; inhibition, % at 6.36 µM; hit rate 0.41% among 330,000;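 active = percent inhibition above a cutoff equal to the mean of all tested compounds plus 3 SD, cut at about 15% in these data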;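 also: 0% = PAD4 with RCA probe and DMSO and 100% = probe without PAD4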
LYPLA2 counter = LYPLA2 (human) inhibition in PME1 counter-screen | AID 2177 | recombinant LYPLA2, FP-Rh probe fluorescence polarization | inhibition, % at 5.9 µM | hit rate 0.38% among 320,000;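 active = inhibition above the screen-wide mean plus 3 SD, limit set per campaign, cut at about 26% in these data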;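 also: 0% = LYPLA2 with DMSO and 100% = wells lacking LYPLA2 enzyme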
Target sequence (O95372 whole entry, looked up): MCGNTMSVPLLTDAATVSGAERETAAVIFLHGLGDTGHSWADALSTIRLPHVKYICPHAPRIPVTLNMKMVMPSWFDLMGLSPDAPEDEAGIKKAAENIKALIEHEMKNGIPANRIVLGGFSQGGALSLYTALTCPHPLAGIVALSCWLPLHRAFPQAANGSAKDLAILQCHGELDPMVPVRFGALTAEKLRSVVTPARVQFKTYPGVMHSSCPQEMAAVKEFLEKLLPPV
EBNA-1 inh = blocks EBNA-1 binding to DNA; EBNA-1 DNA binding, fluorescence polarization; inhibition, % at 14.8 µM; hit rate 0.34% among 300,000; AID 1950; in the data active = inhibition above about 28%
PAD4 confirm = confirmation of human PAD4 inhibitors. hit rate 28% among 1,200. shares compounds with PAD4 inh. inhibition, % at 6.36 µM. recombinant PAD4, RCA probe fluorescence polarization;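 active = mean inhibition across replicates above the hit cutoff set by the earlier primary screen, cut at about 15% in these data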;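 also: inhibitors block active-site labeling by the probe so polarization falls; 0% = PAD4 with probe and DMSO and 100% = probe without PAD4 enzyme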
* hit, by the source's call; nt = no result given. Hits are enriched below; roughly 1.7% of the tested compounds scored in any of these assays.

SMILES	GSTO1 counter	ZTA DNA inh	LYPLA1 inh	PAD4 inh	LYPLA2 counter	EBNA-1 inh	PAD4 confirm
Nc1ccc(C(=O)O)cc1	2	-6	4	-3	6	6	nt
C=CCn1c(NC)cc(=O)n(C)c1=O	7	24	-2	20*	6	2	6
Oc1cc(NCCN2CCOCC2)cc2cccnc12	nt	nt	nt	31*	nt	nt	12
NS(=O)(=O)c1ccc(CCNC(=O)c2ccc(Cl)s2)cc1	0	1	1	5	7	-3	nt
CC1CCCC(NC(=O)CSC2CCCCC2)C1C (stereo not drawn)	10	-12	3	-1	5	1	nt
COc1ccc(N2C(=O)CSC23C(=O)Nc2ccccc23)cc1 (stereo not drawn)	-3	6	-1	16*	0	16	14
COc1ccc(/C=C2/SC(=O)N(CCC(=O)Nc3ccc(C)cc3)C2=O)cc1OC	1	-6	0	-5	-5	-4	nt
O=C(Nc1cccc(Cl)c1)NC1CCN(C2CCCCC2)C1 (stereo not drawn)	-5	3	0	-2	6	3	nt
CCCCC1=CC2=CC(=O)C(C)(OC(=O)CCC(=O)OC)C(=O)C2=CO1 (stereo not drawn)	8	8	2	-7	1	0	nt
N#Cc1cc(-c2ccccc2)[nH]c1-c1nccc2ccccc12	-10	15	-2	22*	-6	-1	12
COc1ccc(OCCCC(=O)N2CCN(S(=O)(=O)c3cccc(F)c3)CC2)cc1	3	10	1	33*	2	-4	-8
Cc1cc2ncn(-c3ncccc3[N+](=O)[O-])c2cc1C	7	-17	0	87*	5	0	-1
Cc1nc(-c2ccccc2)sc1C1(C)CC(c2ccc(OC(F)(F)F)cc2)=NO1 (stereo not drawn)	6	0	-3	-10	-6	-5	nt
CCCCNC(=O)CCCCCNS(=O)(=O)c1ccc(Br)cc1	21	-10	-1	0	-5	-3	nt
O=C(O)c1cccc(-n2sc3ccccc3c2=O)c1	nt	22	-1	56*	6	nt	46*
CC(=O)c1c(C)nc(-c2ccc(Cl)cc2)nc1N	7	12	1	-6	-2	4	nt
Cc1ccc(S(=O)(=O)N2CCN(C(=O)Cc3ccccc3)CC2)cc1C	nt	-15	-1	22*	2	nt	-1
Cc1ccccc1C(=O)NNC(=O)CSc1nc2ccccc2c(=O)[nH]1	14	2	11	23*	0	10	-4
CCOC(=O)c1ccc(NC(=O)CSC2=NC(=O)C(CC)C(=O)N2)cc1 (stereo not drawn)	0	-8	0	21*	-3	3	20*
COc1ccc(C(N)c2nccc3cc(OC)c(OC)cc23)cc1OC (stereo not drawn)	39*	-19	0	22*	4	-2	-1
O=C1NC2=C(CCc3ccccc32)C(c2ccccc2)N1 (stereo not drawn)	32	-10	0	27*	1	4	2
COc1cc(N)c(Cc2nccc3cc(OC)c(OC)cc23)cc1OC	14	-1	-3	-16	-9	-2	nt
Cc1ccc(NC(=O)CSCc2cc(=O)n3ccsc3n2)c(C)c1	2	-10	3	-3	0	-18	nt
COc1cccc(/C=C2\Oc3ccc(O)cc3C2=O)c1O	-12	-9	0	16*	-1	-17	5
CC(=O)Nc1ccc(S(=O)(=O)Nc2cccc(C(=O)Nc3ccccc3C(=O)O)c2)cc1	-34	-15	2	18*	2	-4	3
SMILES	GSTO1 counter	ZTA DNA inh	LYPLA1 inh	PAD4 inh	LYPLA2 counter	EBNA-1 inh	PAD4 confirm
CC(=O)c1cccc(NC(=S)NC2CCCCC2)c1	24	-13	8	33*	6	-1	7
CN(C)NC(=S)NC(=O)C12CC3CC(CC(C3)C1)C2	6	-13	-4	1	4	10	nt
CCn1c(SCC(N)=O)nc2sc3c(c2c1=O)CCCC3	1	1	-3	-1	-1	5	nt
COc1cc(SC#N)ccc1N=Cc1c(C)[nH]n(-c2ccc(Cl)cc2)c1=O	-14	18	2	30*	2	2	37*
Cc1nn(-c2ccccc2)c2c1C(c1ccncc1)C(C#N)=C(N)O2 (stereo not drawn)	16	-1	-1	25*	0	9	3
CCn1c(CSc2nnc(-c3ccoc3C)n2C)nc2cc(S(=O)(=O)N(C)C)ccc21	-5	6	-1	32*	8	-9	15
CCOC(=O)c1c(-c2ccc(OC)cc2)csc1NC(=O)CSc1ccccc1	-2	3	-6	20*	-16	4	-2
O=C(NCc1ccccn1)Nc1ccccc1C(F)(F)F	2	-8	1	35*	6	-3	6
CC(=O)N(Cc1cc(=O)[nH]c2ccccc12)c1cccc(C)c1	3	3	-5	53*	-10	-5	44*
Cn1c(SCC(=O)C(C)(C)C)nnc1-c1ccncc1	0	3	0	-6	-5	-3	nt
Cc1ccc(-n2nc(C)c3c2OC(N)=C(C#N)C3c2cccs2)cc1 (stereo not drawn)	34	-3	-1	41*	-7	-13	7
Cn1c(CN2CCOCC2)nnc1SCC(=O)Nc1ccc2c(c1)OCCO2	-5	5	1	42*	10	8	10
O=C(OCn1ncc(Cl)c(Cl)c1=O)c1cccc(C(F)(F)F)c1	21	9	-8	32*	-18	-11	20*
COc1ccc(OC)c(Nc2nc(C)nc3c2oc2ccccc23)c1	-4	-3	6	1	3	-3	nt
COC(=O)/C(=C/Nc1ccccc1)[N+](=O)[O-]	-4	4	2	3	2	7	nt
O=C(NC1CCCCC1)c1ccc2[nH]c(=O)c(=O)[nH]c2c1	5	11	0	-4	2	-10	nt
O=C(CCC(=O)OCc1ccc([N+](=O)[O-])cc1)Nc1ccccc1Cl	7	-18	-7	-1	-3	4	nt
O=c1c2ccccc2sn1-c1ccccc1	-5	4	1	36*	4	-16	41*
CC1Cc2ccccc2N1S(=O)(=O)c1cccc(C(=O)NCCCO)c1 (stereo not drawn)	6	-9	-6	0	-2	2	nt
